From PubChem BioAssay (NCATS)
Records with an inconclusive call do not appear. Unless noted, the call rests on the fitted dose curve; in most records, active means well fitted curve in either direction with a large enough effect (not every such curve was filed as active); inconclusive means small, poorly fitted or top-dose-only effect, or another doubt; inactive means flat fitted curve, though single readings scatter.

Key:
[1] = AP1 Signaling Pathway (AID 357); conditions: ME-180 AP-1-bla reporter, EGF-induced, beta-lactamase ratio, 5 h; at 17.2 µM (top of the series) unless noted;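 further: ME-180 reporter cells stimulated with EGF at its EC50 level; on the % scale 0 is the no-effect control and ±100 the full control effect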
Outline: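 Cells are seeded overnight, exposed to compound titrations and an EC50 level of EGF for 5 hours at 37 °C, then loaded with CCF4 dye for 2.5 hours. Beta-lactamase activity under the AP-1 element is read as a blue/green ratio.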

[2] = NFAT Signaling Pathway (AID 444); conditions: Jurkat NFAT-bla M1, carbachol, beta-lactamase ratio, 5 h; at 17.2 µM (top of the series) unless noted;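 further: carbachol stimulus at about its EC50 of 1 µM final; on the % scale 0 is the no-effect control and ±100 the full control effect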
Outline: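 Jurkat cells with NFAT-driven β-lactamase reporter and co-expressed M1 receptor, stimulated with carbachol (final 1 uM, ~EC50), compound titration, 5 h at 37 °C. CCF4 loaded 1 h at RT; 460/530 nm ratio gave %activity and AC50.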

[3] = Stat Signaling Pathway (AID 446); conditions: ME-180 SIE beta-lactamase reporter, IL-6 stimulated, 5 h; at 17.2 µM (top of the series) unless noted;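 further: ME-180 cervical cancer cells given 40 pM IL-6 alongside compound; SIE-controlled beta-lactamase reporter measured as 460/530 nm FRET emission ratio; on the % scale 0 is the no-effect control and ±100 the full control effect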
Outline: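 Screening format detects activators and inhibitors alike: ME-180 SIE-bla cells stimulated at 40 pM IL-6 for 5 hrs with compound, then dual-emission beta-lactamase read at 405 nm excitation.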

[4] = target: Glucocorticoid receptor (Homo sapiens) (UniProt P04150); assay: GR-GFP Redistribution (AID 450;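 active means compounds whose dose series gives a full or clear partial fitted curve of increased nuclear translocation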; further: potency means the concentration at half of the fitted maximal effect)
Sequence of Glucocorticoid receptor (Homo sapiens) (P04150 whole entry, looked up): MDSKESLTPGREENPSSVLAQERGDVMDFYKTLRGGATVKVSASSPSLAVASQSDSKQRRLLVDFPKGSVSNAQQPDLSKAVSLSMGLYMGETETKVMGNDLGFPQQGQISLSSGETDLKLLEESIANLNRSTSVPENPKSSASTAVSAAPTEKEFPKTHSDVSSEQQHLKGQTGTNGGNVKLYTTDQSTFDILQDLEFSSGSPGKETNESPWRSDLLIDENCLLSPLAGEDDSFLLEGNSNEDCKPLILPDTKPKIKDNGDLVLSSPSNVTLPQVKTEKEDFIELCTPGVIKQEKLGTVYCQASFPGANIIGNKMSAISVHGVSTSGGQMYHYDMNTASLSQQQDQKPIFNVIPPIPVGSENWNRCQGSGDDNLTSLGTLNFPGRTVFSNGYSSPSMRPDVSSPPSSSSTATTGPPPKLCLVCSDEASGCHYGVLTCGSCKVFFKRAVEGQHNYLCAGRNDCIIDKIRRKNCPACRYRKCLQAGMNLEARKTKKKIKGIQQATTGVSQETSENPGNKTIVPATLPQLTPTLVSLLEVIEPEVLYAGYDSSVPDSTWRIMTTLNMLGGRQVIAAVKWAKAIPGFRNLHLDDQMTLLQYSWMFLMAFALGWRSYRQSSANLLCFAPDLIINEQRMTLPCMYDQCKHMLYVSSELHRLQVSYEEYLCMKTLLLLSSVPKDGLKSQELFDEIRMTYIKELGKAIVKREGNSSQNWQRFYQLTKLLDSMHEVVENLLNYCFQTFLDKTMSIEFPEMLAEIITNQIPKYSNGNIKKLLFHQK

O=C1C=C(O)CC(c2ccco2)C1 (stereo not given)
inactive: activity change, negative = inhibition [1] 10.5% | activity change, negative = inhibition [2] -7.18% | activity, negative = inhibition [3] 3.18% | Potency [4] > 20.6 µM

COc1ccc(/C(O)=C2/C(=O)C(=O)N(c3nc(C)c(C)s3)C2c2ccco2)cc1 (stereo not given)
inactive: activity change, negative = inhibition [1] -13.8% | activity change, negative = inhibition [2] 21.3% | activity, negative = inhibition [3] -14.6% | Potency [4] > 20.6 µM

Cc1nc(NCCO)c(C#N)c2c1COC(C)(C)C2
inactive: activity change, negative = inhibition [1] -5.08% | activity change, negative = inhibition [2] 2.21% | activity, negative = inhibition [3] 4.18% | Potency [4] > 20.6 µM

CCCC(=O)N1CCN(c2nc(CC(C)C)c3c(c2C#N)CCC3)CC1
inactive: activity change, negative = inhibition [1] -11.7% | activity change, negative = inhibition [2] -18.4% | activity, negative = inhibition [3] -1.27% | Potency [4] > 20.6 µM

Cc1nc2c(c(=O)n1CC1CCCO1)c1nc3ccccc3nc1n2CC(C)C (stereo not given)
inactive: activity change, negative = inhibition [1] 2.75% | activity change, negative = inhibition [2] 6.99% | activity, negative = inhibition [3] 8.26% | Potency [4] > 20.6 µM

CCOc1ccc(Br)cc1CC(=O)O
inactive: activity change, negative = inhibition [1] 8.45% | activity change, negative = inhibition [2] -5.28% | activity, negative = inhibition [3] 12.6% | Potency [4] > 20.6 µM

CCN(CC)C(=O)COn1c(SCC(=O)N(CC)CC)nc2ccccc2c1=O
inactive: activity change, negative = inhibition [1] -3.71% | activity change, negative = inhibition [2] 17.3% | activity, negative = inhibition [3] 9.4% | Potency [4] > 20.6 µM

Nc1nnnn1CC(=O)OCc1cccc(Br)c1
inactive: activity change, negative = inhibition [1] -12.9% | activity change, negative = inhibition [2] 14.6% | activity, negative = inhibition [3] 12.3% | Potency [4] > 20.6 µM

c1ccc(-c2nc(NCC3CCCO3)c3ccccc3n2)nc1 (stereo not given)
inactive: activity change, negative = inhibition [1] -1.55% | activity change, negative = inhibition [2] -27.7% | activity, negative = inhibition [3] -6.67% | Potency [4] > 20.6 µM

Cc1cc(=O)oc(C)c1C(=O)NCC(C)C
inactive: activity change, negative = inhibition [1] 0.878% | activity change, negative = inhibition [2] -1.32% | activity, negative = inhibition [3] 8.66% | Potency [4] > 20.6 µM

CS(=O)(=O)c1ccc2nc(NC(NC(=O)c3ccco3)(C(F)(F)F)C(F)(F)F)sc2c1
inactive: activity change, negative = inhibition [1] -11.7% | activity change, negative = inhibition [2] 21.2% | activity, negative = inhibition [3] -18.9% | Potency [4] > 20.6 µM

COC(=O)COn1c(SCC(=O)OC)nc2ccccc2c1=O
inactive: activity change, negative = inhibition [1] 2.38% | activity change, negative = inhibition [2] 3.27% | activity, negative = inhibition [3] -1.3% | Potency [4] > 20.6 µM

Cc1nnc(SCc2nc3ccccc3[nH]2)s1
inactive: activity change, negative = inhibition [1] 1.21% | activity change, negative = inhibition [2] 8.95% | activity, negative = inhibition [3] 4.08% | Potency [4] > 20.6 µM

CCOC(=O)c1ccc(NC(=O)CCC(CC)C(=O)O)cc1 (stereo not given)
inactive: activity change, negative = inhibition [1] -2.51% | activity change, negative = inhibition [2] -11.6% | activity, negative = inhibition [3] 3.77% | Potency [4] > 20.6 µM

O=C(C1CC1(c1ccccc1)c1ccccc1)N1CCOCC1 (stereo not given)
inactive: activity change, negative = inhibition [1] -9.16% | activity change, negative = inhibition [2] 10.4% | activity, negative = inhibition [3] 0.797% | Potency [4] > 20.6 µM

CCSc1nnc(NC(=O)C(C)(C(F)(F)F)C(F)(F)F)s1
inactive: activity change, negative = inhibition [1] -11.1% | activity change, negative = inhibition [2] -18.1% | activity, negative = inhibition [3] -24.8% | Potency [4] > 20.6 µM

C=CCNc1sc(C(=O)C2CC2)c(N)c1C#N
inactive: activity change, negative = inhibition [1] -5.75% | activity change, negative = inhibition [2] 4.81% | activity, negative = inhibition [3] -6.27% | Potency [4] > 20.6 µM

Cc1cc(NC(=O)CSc2nc(-c3cccnc3)ccc2C#N)no1
inactive: activity change, negative = inhibition [1] -14.4% | activity change, negative = inhibition [2] 6.09% | activity, negative = inhibition [3] -9.33% | Potency [4] > 20.6 µM

CC1=CC=CN2CC(O)CN=C12 (stereo not given)
inactive: activity change, negative = inhibition [1] 3.58% | activity change, negative = inhibition [2] -0.121% | activity, negative = inhibition [3] 3.52% | Potency [4] > 20.6 µM

Cc1ccc(C(=O)C2=C(O)C(=O)N(c3ncccn3)C2c2cccc(Cl)c2)o1 (stereo not given)
inactive: activity change, negative = inhibition [1] -1.15% | activity change, negative = inhibition [2] 24.9% | activity, negative = inhibition [3] -7.64% | Potency [4] > 20.6 µM

CCCC1Cc2c(sc3ncnc(N)c23)CO1 (stereo not given)
inactive: activity change, negative = inhibition [1] -16.4% | activity change, negative = inhibition [2] -5.16% | activity, negative = inhibition [3] -9.41% | Potency [4] > 20.6 µM

Cc1nc(Nc2ncc3c(n2)CC(C)(C)CC3=O)nc2ccccc12
inactive: activity change, negative = inhibition [1] -5.98% | activity change, negative = inhibition [2] 10.6% | activity, negative = inhibition [3] -25% | Potency [4] > 20.6 µM

COC(=O)c1ccccc1NC(=O)C1COc2ccccc2O1 (stereo not given)
inactive: activity change, negative = inhibition [1] -7.17% | activity change, negative = inhibition [2] -19.3% | activity, negative = inhibition [3] 2.58% | Potency [4] > 20.6 µM

CCOC(=O)CC(=O)CSc1nc2c(cc1C#N)CCCCCC2
inactive: activity change, negative = inhibition [1] -15.8% | activity change, negative = inhibition [2] 2.93% | activity, negative = inhibition [3] -11.8% | Potency [4] > 20.6 µM

CN(C)CCCn1c(NC(=O)C2CCCCC2)nc2ccccc21
inactive: activity change, negative = inhibition [1] 1.38% | activity change, negative = inhibition [2] -10.7% | activity, negative = inhibition [3] 6.97% | Potency [4] > 20.6 µM
